MEKK2 mut-MEK5: signal of MEK5 binding to mutant human MEKK2 PB1 domain | bead flow cytometry, Alexa488-MEK5 binding to MEKK2 mutant | percent response, % at 10 µM | 0.35% of 290,000 active | AID 1530; in the data active = percent response above about 24%, passing the limit was not always enough
UBC13 inh: blocks human UBC13 polyubiquitin chain formation. TR-FRET. inhibition, % at 20 µM. 0.47% of 330,000 active. AID 485273; in the data active = inhibition above about 45%, passing the limit was not always enough; inconclusive = no clear call, values can overlap the other calls
Target sequence (P61088 whole entry, looked up): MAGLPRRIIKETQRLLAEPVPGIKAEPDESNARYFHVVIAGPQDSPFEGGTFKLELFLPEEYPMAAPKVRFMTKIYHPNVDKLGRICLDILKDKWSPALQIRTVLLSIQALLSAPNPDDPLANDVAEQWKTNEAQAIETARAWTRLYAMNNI
ATG4B inh: ATG4B (human) cysteine protease inhibition; Q9Y4P1; 0.51% of 340,000 active; inhibition, % at 8.33 µM; ATG4B cleavage of LC3-PLA2, NBD-HPC fluorescence, 1 h; AID 504462; in the data active = inhibition above about 40%
MEKK2 WT-MEK5: raises or lowers MEK5 binding to wildtype human MEKK2 PB1 domain; Q9Y2U5; bead flow cytometry, Alexa488-MEK5 binding to MEKK2 WT; actives lie on both sides; binding response (% of control), % at 10 µM; 1.1% of 290,000 active; in the data active = binding response below about 67% or above about 130%; inconclusive = no clear call, values can overlap the other calls; inactive = in between
MEKK3 PB1 HTS: raises or lowers MEK5 binding to the human MEKK3 PB1 domain. AID 1529. 1.4% of 290,000 active. binding response (% of control), % at 10 µM. bead-based flow cytometry, Alexa488-MEK5 binding to MEKK3; actives lie on both sides; 0 = blocked by unlabeled MEK5, 100 = vehicle;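 active = binding response more than 3 SD above or below the average of its plate-row segment, actives on both sides; inconclusive = wells at one plate position flagged as instrument error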;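 note: Alexa488 bead fluorescence after subtracting the streptavidin-only scavenger bead signal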
Target sequence (Q99759 whole entry, looked up, the tested form may be a part): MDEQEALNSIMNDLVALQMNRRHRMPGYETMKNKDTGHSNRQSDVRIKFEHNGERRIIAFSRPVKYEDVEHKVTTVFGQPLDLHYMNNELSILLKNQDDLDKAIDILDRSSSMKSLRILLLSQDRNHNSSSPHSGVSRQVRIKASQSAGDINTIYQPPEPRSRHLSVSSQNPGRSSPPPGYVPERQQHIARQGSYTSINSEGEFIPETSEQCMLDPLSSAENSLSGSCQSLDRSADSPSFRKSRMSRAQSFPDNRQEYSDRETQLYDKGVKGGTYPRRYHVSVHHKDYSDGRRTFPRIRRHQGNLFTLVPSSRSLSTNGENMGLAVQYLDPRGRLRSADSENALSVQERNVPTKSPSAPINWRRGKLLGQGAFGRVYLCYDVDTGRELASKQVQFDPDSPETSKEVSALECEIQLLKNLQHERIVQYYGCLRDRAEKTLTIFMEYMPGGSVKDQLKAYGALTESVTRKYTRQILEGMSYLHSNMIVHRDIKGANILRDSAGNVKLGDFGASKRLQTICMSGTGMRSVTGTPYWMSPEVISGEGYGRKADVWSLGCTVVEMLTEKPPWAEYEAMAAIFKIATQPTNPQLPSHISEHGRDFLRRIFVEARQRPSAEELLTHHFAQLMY
PREPL inh: inhibits the human prolyl oligopeptidase-like enzyme; AID 2751; Q4J6C6; 0.68% of 320,000 active; inhibition, % at 5.96 µM; recombinant PREPL, fluorescence polarization activity-based probe; in the data active = inhibition above about 43%;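 note: 0% = enzyme with DMSO and 100% = wells lacking enzyme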
MEKK2wt confirm: raises or lowers MEK5 binding to wildtype human MEKK2, retest; shares compounds with MEKK3 PB1 HTS; bead flow cytometry, Alexa488-MEK5 binding to MEKK2 WT; actives lie on both sides; binding response (% of control), % at 10 µM; 2.4% of 5,900 active; AID 1892; in the data active = binding response below about 16% or above about 210%; inactive = in between
MEKK2mut-MEK5: signal of MEK5 binding to mutant human MEKK2, retest. bead flow cytometry, Alexa488-MEK5 binding to MEKK2 mutant. percent response, % at 10 µM. shares compounds with MEKK3 PB1 HTS. 2% of 5,900 active; in the data active = percent response mostly above about 71%, no sharp cut-off; inactive = mostly below about 38%;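 note: higher means compound restores mutant binding toward wildtype level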
MEKK3 confirm: confirmation of inhibitors of MEK5 binding to human MEKK3. shares compounds with MEKK3 PB1 HTS. bead flow cytometry, Alexa488-MEK5 binding to MEKK3; hits give low values. binding response (% of control), % at 10 µM. 1.8% of 5,900 active. AID 1894;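 active = binding response below 72% of control, or above a set upper limit, though filed actives all read lower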;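 note: 100% = DMSO only wells and 0% = binding blocked by excess unlabeled MEK5; lower values mean stronger disruption of MEK5 binding to MEKK3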
* = called active by the depositor; ? = inconclusive; . = not tested or not shown; [ ] = another dose, or the depositor's remark. Compounds with a hit are over-represented: about 3.1% of the library has one in this group of screens.

SMILES | MEKK2 mut-MEK5 | UBC13 inh | ATG4B inh | MEKK2 WT-MEK5 | MEKK3 PB1 HTS | PREPL inh | MEKK2wt confirm | MEKK2mut-MEK5 | MEKK3 confirm
CN(Cc1ccccc1)C(=O)c1ccc(NC(=O)Cc2ccc(NC(=O)C3CCCN(C(=O)c4ccccc4)C3)cc2)cc1 (stereo unspecified) | . | . | -11.8 | . | . | . | . | . | .
O=C(CSc1nn(-c2ccccc2)c(=S)s1)Nc1ncccn1 | -12.0 | -7.4 | -3.7 | 80.0 | 100.0 | 12.1 | . | . | .
Cc1cccc(NC(=O)c2ccc(S(=O)(=O)N3CCOCC3)cc2)c1C | 1.0 | 0.6 | -0.4 | 99.0 | 103.0 | 8.7 | . | . | .
COc1ccc(/C=N/NC(=O)Cc2n[nH]c(=O)[nH]c2=O)cc1 | -14.0 | -13.4 | 5.3 | 88.0 | 87.0 | 15.7 | . | . | .
COc1ccc(CCNC(=O)CSc2ncc(C(=O)Nc3ccccc3)c(=O)n2C)cc1 | . | 35.8 | 5.9 | . | . | -3.2 | . | . | .
N#C/C(=C\c1c(N2CCCCC2)nc2ccccn2c1=O)S(=O)(=O)c1ccccc1 | -12.0 | -6.7 | 13.4 | 88.0 | 88.0 | -9.7 | . | . | .
COc1ccc2nc(NC(=O)c3sc4nc(C)cc(C)c4c3N)sc2c1 | -11.0 | 13.1 | -9.5 | 48.0 | 48.0*[inhibitor] | 11.1 | 90.0 | -5.0 | 90.0
CCN(CC)CCCN(C(=O)c1ccccc1F)c1nc(-c2ccc(OC)cc2)cs1 | 21.0 | 19.2 | 2.4 | 156.0* | 104.0 | -42.3 | 150.0 | 27.0 | 107.0
N=c1n(CCO)c2ccccc2n1CCOc1ccc(Cl)cc1Cl | 18.0 | 43.7 | -7.2 | 148.0* | 113.0 | 7.4 | 132.0 | 19.0 | 108.0
CCCC1O[C@@H]2C[C@H]3[C@@H]4CCC5=CC(=O)C=C[C@]5(C)[C@H]4[C@@H](O)C[C@]3(C)[C@]2(C(=O)CO)O1 (stereo partly specified) | 2.0 | -14.7 | -8.5 | 103.0 | 70.0*[inhibitor] | 3.2 | 103.0 | 0.0 | 103.0
C/C(=N\Nc1nc2ccccc2s1)c1ccc(Br)s1 | 26.0 | 19.1 | 13.4 | 138.0* | 111.0 | 26.2 | 119.0 | 15.0 | 106.0
C=CCn1c(Cc2ccccc2)nc2c(cnn2-c2ccccc2)c1=O | 2.0 | 4.4 | -5.4 | 101.0 | 106.0 | -14.6 | . | . | .
Cc1ccc(N2CC(C(=O)Nc3ccc(S(=O)(=O)N4CCCC4)cc3)CC2=O)cc1 (stereo unspecified) | -13.0 | 0.3 | -8.8 | 45.0*[inhibitor] | 60.0*[inhibitor] | 5.8 | 100.0 | 9.0 | 104.0
O=Cc1cnc(N2CCN(Cc3ccccc3)CC2)s1 | -45.0 | -17.2 | -3.0 | 70.0 | 68.0*[inhibitor] | 6.1 | 117.0 | 12.0 | 101.0
Cc1ccc(O)c(CNc2ccccn2)c1 | 5.0 | 4.1 | -9.0 | 119.0 | 108.0 | -7.5 | . | . | .
CSCCCNC(=S)N1CCN(c2ccc(C(C)=O)cc2)CC1 | -45.0 | -2.6 | -3.6 | 6.0*[inhibitor] | 5.0*[inhibitor] | -0.1 | 100.0 | -5.0 | 99.0
COc1cc(C(=O)c2ccccc2C(=O)O)c(OC)c2c1CCCC2 | . | . | 3.7 | . | . | . | . | . | .
CCCCNC(=O)C1CCN(c2nc(OC)nc(OC)n2)CC1 | 9.0 | 13.4 | -2.1 | 96.0 | 124.0* | 1.2 | 103.0 | 1.0 | 102.0
CN(C)/N=C/c1c(O)ccc2ccccc12 | 7.0 | 0.9 | 1.2 | 108.0 | 106.0 | 13.6 | . | . | .
Cc1ccc(NC(=O)CC2SC(=Nc3ccc(O)cc3)NC2=O)cc1 (stereo unspecified) | 0.0 | -1.0 | -0.9 | 115.0 | 133.0* | -1.1 | 123.0 | 10.0 | 106.0
CCCCc1ccc(NC(=S)Nc2cccnc2)cc1 | 19.0 | -7.8 | -8.3 | 110.0 | 106.0 | 4.1 | . | . | .
CC/C=C\[C@H](O)[C@H](O)C1=C(C)C(=O)[C@]2(O1)C(=O)N[C@@](OC)(C(=O)c1ccccc1)C2O (stereo partly specified) | 3.0 | -12.9 | -29.7 | 104.0 | 104.0 | 6.4 | . | . | .
Cc1cc(C)c2sc(N(CCCN(C)C)C(=O)COc3ccc(Cl)cc3)nc2c1 | 55.0* | 36.9 | -1.4 | 246.0* | 113.0 | -47.5 | 192.0 | 50.0 | 104.0
COc1ccc(C2CC2/C(C)=N/OC(=O)c2ccc(F)cc2)cc1 (stereo unspecified) | 4.0 | 1.5 | 1.4 | 125.0 | 141.0* | -24.4 | 108.0 | 9.0 | 109.0
CCN(C(=O)COC(=O)c1ccccc1Oc1ccccc1)c1c(N)n(Cc2ccccc2)c(=O)[nH]c1=O | . | . | -4.4 | . | . | . | . | . | .
SMILES | MEKK2 mut-MEK5 | UBC13 inh | ATG4B inh | MEKK2 WT-MEK5 | MEKK3 PB1 HTS | PREPL inh | MEKK2wt confirm | MEKK2mut-MEK5 | MEKK3 confirm
Cc1ccc(-c2c[n+](CC(=O)N3c4ccccc4Sc4ccccc43)c3n2CCC3)cc1 | 29.0 | 5.0 | 2.1 | 152.0* | 105.0 | -3.9 | 129.0 | 27.0 | 103.0
Cc1cccc(-n2c(=O)c3c4c(sc3n3c(=S)[nH]nc23)CCC4)c1 | 0.0 | -2.9 | 4.0 | 111.0 | 131.0* | . | 121.0 | 13.0 | 107.0
Cc1ccc2c(c1)-c1ncc(C(=O)c3cc(Br)ccc3O)cc1CO2 | -9.0 | -1.0 | . | 80.0 | 102.0 | -5.8 | . | . | .
Cc1cc(C)cc(N=Cc2ccc([N+](=O)[O-])s2)c1 | 0.0 | -8.4 | -4.8 | 101.0 | 101.0 | -8.9 | . | . | .
CCn1c(SCC(=O)N=Nc2c(O)[nH]c3ccccc23)nc2ccccc21 | 1.0 | -3.0 | 6.8 | 101.0 | 145.0* | 1.6 | 105.0 | 7.0 | 107.0
O=C(COC(=O)CCc1ccccc1)Nc1ncc(Cl)cc1Cl | 7.0 | -7.9 | -2.3 | 109.0 | 106.0 | 19.0 | . | . | .
S=C(NCc1ccc(Cl)cc1)Nc1ccccc1Cl | 4.0 | 0.2 | 10.4 | 111.0 | 107.0 | -1.4 | . | . | .
CC1CCC2C(=O)N(c3ccccc3OC(=O)c3ccccc3F)C(=O)C2C1 (stereo unspecified) | 6.0 | -3.3 | 6.5 | 127.0 | 143.0* | 0.5 | 95.0 | -5.0 | 101.0
O=C(O)/C=C/C(=O)N1CCN(c2cccc(Cl)c2)CC1 | 1.0 | 4.3 | 0.5 | 116.0 | 129.0* | 6.7 | 111.0 | 6.0 | 104.0
CCc1ccccc1NC(=O)CN(C)C(=O)CSc1nc2cc(Cl)ccc2s1 | -2.0 | -6.1 | 12.8 | 103.0 | 102.0 | 6.1 | . | . | .
CC1CCN(c2ccc(/C=N/n3nnnc3N)cc2[N+](=O)[O-])CC1 | 0.0 | -34.8 | -9.8 | 102.0 | 99.0 | 8.2 | . | . | .
C#CCOCCOCCOCCNc1nc(N2CCN(C(=O)[C@H](CCCN=C(N)N)n3cc(C(N)[C@H](C)CC)nn3)CC2)nc(N2CCN(C(=O)[C@H](CC(N)=O)n3cc(C(N)[C@@H](C)CC)nn3)CC2)n1 (stereo partly specified) | . | 18.2 | . | . | . | 31.3 | . | . | .
CCOc1ccc(NC(=S)NC(=O)/C=C/c2ccco2)cc1 | 4.0 | 1.1 | -1.5 | 97.0 | 105.0 | 0.7 | . | . | .
COc1ccc(CNC(=S)NC2CCCCC2)cc1 | 4.0 | -7.0 | 0.3 | 107.0 | 98.0 | -3.4 | . | . | .

Bioassay records from PubChem BioAssay.
